HCV inh: blocks hepatitis C virus; Huh7.5.1 HCVcc-Cre infection, luciferase reporter, 44 h; 3.4% of 340,000 active; Potency, µM (top dose mostly 41.8 µM), inactives show top-dose activity change, negative = inhibition, actives largely listed as inhibitors; active = well fitted inhibition curve with a large enough effect; inconclusive = small, poorly fitted or top-dose-only effect, or another doubt; inactive = no such curve, though single readings can be large or run the other way; note: potency is the fitted concentration of half-maximal effect
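Cells seeded at 1,000/well and cultured 4 h, then compounds added followed by HCVcc-Cre virus (~0.5 moi). After 44 h further culture, luciferase substrate was added, plates held 15 min at room temperature, and luminescence read for 15 sec.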
MARV entry inh: inhibitors of Marburg virus binding or cell entry; Marburg virus pseudotyped entry inhibition, cell reporter; Potency, µM (titrated, usually from 37.8 µM), for inactives: at the top dose activity change, negative = inhibition, usual class: inhibitors; 1.8% of 300,000 active; AID 540276; calls by dose curve; tested in HEK293 cells; note: potency is the fitted concentration of half-maximal effect
FMDV antiviral: foot and mouth disease virus antiviral activity; FMDV antiviral cell-based qHTS; Potency, µM (highest dose often 57.9 µM), without a hit: top-dose activity change, negative = inhibition, most hits filed as inhibitors; 1.2% of 410,000 active; AID 1159524; calls by dose curve; tested in HEK293T cells; note: read-out not given here; potency is the fitted concentration of half-maximal effect; nearly all actives have a fitted effect of over 45% in size
Lassa entry inh: inhibitors of Lassa virus binding or cell entry; Lassa virus pseudotype entry inhibition, cell reporter; Potency, µM (titrated, usually from 37.9 µM), without a hit: at the top dose activity change, negative = inhibition, actives largely listed as inhibitors; 1.2% of 300,000 active; calls by dose curve; tested in HEK293 cells; note: potency is the fitted concentration of half-maximal effect; nearly all actives have a fitted effect of over 50% in size
HCMV antiviral: human cytomegalovirus inhibition; HFF cells, HCMV-luciferase reporter, 72 h; hits give low values; activity change, negative = inhibition, % at 57.5 µM; 4.5% of 410,000 active; in the data active = activity change below about -60%; inconclusive = no clear call, values can overlap the other calls; inactive = above about -39%
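Luciferase read-out from HCMV-luciferase-infected HFFs (MOI 1 PFU/cell) 72 h post infection at 37C; compounds added after 16 h cell attachment; activity normalized between buffer-only basal and Salinomycin (10uM) inhibitor controls.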
Active calls of the source: *; ? = inconclusive; nt = no result given; ! = not confirmed by another sample; [ ] = remark or other dose. Shown are actives, neighbours in structure and some others; about 7.9% of the full set was active somewhere. % is set by controls: 0 for no effect and ±100 for the full control effect.

SMILES	HCV inh	MARV entry inh	FMDV antiviral	Lassa entry inh	HCMV antiviral
COc1ccc(NC(=O)c2cc3ccc(O)cc3o/c2=N\O)cc1	22µM*	?	?	?	196
O=C(C1CCN(c2ncnc3c2nc2n3CCCCC2)CC1)N1CCN(c2cccc(Cl)c2)CC1	?	nt	22µM*	-21%[46.1 µM]	-91*
COCC(=O)N/N=C/c1ccc(Sc2nc3ccccc3s2)o1	-17%	51%	-9%	10%	-17
CN(CC(=O)Nc1cccc(F)c1)C(=O)c1cccc(S(=O)(=O)N2CCN(Cc3ccccc3)CC2)c1	nt	nt	-47%	nt	?
CCC(=O)OCCCNc1nc(-c2ccc(Cl)cc2)nc2ccccc12	nt	?	-1%	-3%[46.1 µM]	30
O=C(Nc1nnc(-c2ccco2)o1)c1ccc2ccccc2c1	?	14µM*	55%	?	16
Cc1ccc(CS(=O)(=O)c2ncc(Cl)c(C(=O)Nc3nc4ccc(F)cc4s3)n2)cc1	nt	-8%[46.1 µM]	?	?	-93*
Cc1ccccc1CN1Cc2cnnn2-c2ccccc2C1C#N (stereo unspecified)	?	nt	13µM*	nt	-99*
CCc1ccc(S(=O)(=O)/N=C2\C=C(Nc3ccc(O)cc3)C(=O)c3ccccc32)cc1	?	?	35µM*	4.5µM*	nt
Oc1ccc(O)cc1	nt	7.9µM*!	11%	?	nt
COc1ccccc1C1CCN(Cc2cccc3ccccc23)CC1	7.9µM*	?	?	-25%	-9
O=C(COc1cccc(C(F)(F)F)c1)Nc1ccc(S(=O)(=O)N2CCCCC2)cc1	25µM*	-27%[46.1 µM]	?	?	-24
CCN1CCN(c2cc(C)c3cc(NC(=O)Cc4ccccc4OC)ccc3n2)CC1	?	-24%	1%	1%	8
Cc1ccc2c(=O)cc(C(=O)Nc3sc4c(c3C(=O)NCc3ccccc3)CCCC4)oc2c1C	nt	12%[46.1 µM]	-19%	5%[46.1 µM]	7
COc1ccc(CNC(=O)CN2C(=O)CSc3ccc(S(=O)(=O)N(C)C)cc32)cc1	nt	nt	-4%	?	4
Cc1cccc(OCC(=O)NCc2ccc3c(c2)CCN3C(=O)c2ccc(Cl)cc2)c1	nt	nt	0%	-12%[46.1 µM]	23
CC(=O)c1ccc(N2CCN(C(=O)c3cc4c(-c5ccccc5F)nn(C)c4s3)CC2)cc1	14µM*	nt	?	nt	-13
COc1ccc(OC)c(NC(=O)CCn2cccn2)c1	nt	nt	-17%	?	2
CCCN(CCC)C(=O)Cn1c(=O)n(-c2cccc(OC)c2)c(=O)c2c3c(sc21)CCCC3	nt	?	-29%	29%[46.1 µM]	-18
CN(C)c1ccc(N=Nc2ccccc2C(=O)OCC(=O)Nc2ccccc2C(F)(F)F)cc1	0%	18%[46.1 µM]	-2%	6%[46.1 µM]	-75*
c1ccc(-c2cnc(-c3ccccn3)nn2)cc1	0.5µM*	nt	27%	nt	35
c1ccc(-c2ccccc2-c2nc(-c3cccnc3)no2)cc1	11µM*	?	-7%	0%	-16
Cc1ccc(N2CC(NC(=O)C(=O)c3c[nH]c4ccccc34)CC2=O)cc1 (stereo unspecified)	nt	nt	-6%	2%[46.1 µM]	-11
CC(C)(C)NS(=O)(=O)c1ccc(CCC(=O)Nc2cc(Cl)ccc2Oc2ccccc2)cc1	8.9µM*	8.9µM*	?	?	17
CCc1ccc(-c2nc(CN3CCC(C(=O)NCc4ccccc4OC)CC3)c(C)o2)cc1	10µM*	?	?	?	-38
SMILES	HCV inh	MARV entry inh	FMDV antiviral	Lassa entry inh	HCMV antiviral
CCCC(=O)Nc1ccc2c(c1)C(=O)NC2=O	9%	nt	-20%	nt	?
CCCCN(CCCNC(=O)c1ccc2c(c1)NC(=O)CN2C)c1ccccc1	nt	nt	22µM*	nt	-98*
COc1ccc(CCC(=O)NNC(=O)Nc2ccc(C(C)=O)cc2)cc1	3%	6%	24%	0.71µM*	11
C=CCn1cc(/C=C/c2cc[n+](C)cc2)c2ccccc21	?	nt	?	nt	-96*
CCc1ccc(NC(=O)CCCc2nnc3n(C(C)CC)c(=O)c4sccc4n23)cc1 (stereo unspecified)	nt	nt	-15%	1%[46.1 µM]	?
CC(C)c1cc(C(F)(F)F)n2nc(C(=O)Nc3ccc4c(c3)OCO4)cc2n1	13µM*	3%	22%	5%	87
Cc1cc(C)c(NC(=O)CN(C)CC(=O)Nc2cccc(S(=O)(=O)N(C)c3ccccc3)c2)c(C)c1	10µM*	nt	?	nt	?
COc1ccc(OC)c(C2c3c(-c4ccc(Br)cc4)n[nH]c3C(=O)N2c2ccc(Cl)cc2)c1 (stereo unspecified)	nt	?	-24%	?	-105*
COc1ccc2c3c(n(C)c2c1)[C@@H](CO)N(C(C)=O)CC31CN(Cc2nccs2)C1	nt	nt	nt	nt	5
Cc1cc(N)c2cc(NC(=O)Nc3ccc4nc(C)cc(N)c4c3)ccc2n1	nt	nt	nt	nt	-99*
NS(=O)(=O)c1ccc(CCNC(=O)c2cc(-c3cc(Cl)ccc3O)n[nH]2)cc1	-19%	nt	0%	nt	-80*
O=C(CCl)NN=C(c1ccccc1)c1ccccc1	-18%	-1%[46.1 µM]	25µM*	-15%[46.1 µM]	?
O=C(Nc1cccc(Cl)c1Cl)c1ccc2c(c1)N(Cc1cccc(Cl)c1)C(=O)c1ccccc1S2(=O)=O	nt	?	-16%	3%[46.1 µM]	-2
CCN1C(=O)CC(C(C)C)N(C2CCCC2)c2nc(Nc3ccc(C(=O)NC4CCN(C)CC4)cc3OC)ncc21 (stereo unspecified)	17%[8.37 µM]	nt	?	nt	nt
CC(C)CCOc1cccc(OCC(=O)Nc2ccncc2)c1	?	?	-27%	-12%[46.1 µM]	-77*
N#C/C(=C\c1cn(-c2ccccc2)nc1-c1ccccc1)S(=O)(=O)c1ccccc1	6%	10%	14%	8%	11
CC(C)(C)c1ccc(C(=O)NC(=S)NCc2cccnc2)cc1	22µM*	?	-11%	?	-78*
CCc1cccc(NC(=O)CCS(=O)(=O)c2ccc(C)cc2)c1	nt	nt	7%	?	0
COc1ccccc1CC(=O)Nc1ccc2nc(Nc3cccc(C(F)(F)F)c3)cc(C)c2c1	nt	nt	?	?	-67*
COc1ccccc1CNS(=O)(=O)c1cnc(N)nc1	nt	nt	2%	3%[46.1 µM]	?
Cc1ccc(C)c(CN2CCCN(CC(=O)Nc3ccc(C)c(C)c3)S2(=O)=O)c1	nt	nt	-14%	-20%[46.1 µM]	0
Cn1c(NCC(O)CO)nc2c1c(=O)n(Cc1ccc(Cl)c(Cl)c1)c(=O)n2C (stereo unspecified)	1%	?	?	4%	-31
CCN(CC)C(=O)c1sc2nc(-c3cccs3)cc(-c3ccc(Cl)cc3)c2c1N	?	?	-15%	22%	-33
O=C1Nc2ccc(Br)cc2/C1=C/C(=O)c1ccc2c(c1)OCO2	?	nt	28µM*	nt	-100*
CSc1ccccc1NC(=O)c1ccc(N2CC3CC(C2)c2cccc(=O)n2C3)c(NC(=O)c2ccncc2)c1 (stereo unspecified)	8%	nt	-3%	nt	-33
CNCc1c(OCc2ccccc2F)ccc2ccccc12	8.9µM*	?	-20%	?	?

Screens (PubChem BioAssay)
